The list is not random: actives were taken first. Their share in the collection is about 21%.
Cycloheximide cs: counter-screen for Shiga toxin inhibitors: cycloheximide protein synthesis inhibition; hit rate 12% among 300,000; cell reporter, cycloheximide protein synthesis inhibition counterscreen; max response, %; in the data active means max response mostly above about 13%, no sharp cut-off; inactive means mostly below about 14%; further: read at 38.3 µM for the half of the compounds with a filed dose; 0% is about no effect
NS1 inh: influenza NS1 inhibition; hit rate 0.4% among 270,000; Potency, µM (top dose mostly 46.1 µM), without a hit: top-dose activity, positive = more growth; calls by dose curve; further: potency means the concentration at half of the fitted maximal effect; actives are rising curves; nearly all actives have a fitted effect of over 50% in size
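Compounds were scored for reversing the slow growth caused by influenza A NS1 in S. cerevisiae, measured by optical density at 600 nm. Assay medium contained 2% galactose at pH 6.0; NS1-free yeast of the same strain were the positive control.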
Pf growth 48h: inhibits P. falciparum growth in the first generation, 48 h. P. falciparum luciferase growth in erythrocytes, 48 h. Potency, µM (series often up to 28.7 µM), inactives show at the top dose activity change, negative = inhibition, usual class: inhibitors. hit rate 5.9% among 310,000. AID 504832; further: potency means the concentration at half of the fitted maximal effect; on the % scale 0 is the no-effect control and ±100 the full control effect
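Erythrocytes infected with P. falciparum carrying an integrated firefly luciferase reporter (2% hematocrit, 0.1% parasitemia final) were exposed to compounds in RPMI 1640 with 0.5% Albumax at 37 C, 5% CO2. Growth inhibition was scored as reduced luminescence.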
Shiga inhibitor: inhibitors of Shiga toxin in Vero cells. inhibition, % at 38.7 µM. hit rate 9.2% among 290,000. AID 2315. Vero cells, Shiga toxin protein synthesis inhibition reporter; in the data active means inhibition mostly above about 28%, no sharp cut-off; inactive means mostly below about 43%; further: 0% is about no effect
Sm TGR inh: blocks Schistosoma mansoni thioredoxin glutathione reductase; Q962Y6; purified TGR, DTNB reduction, TNB absorbance 405 nm; Potency, µM (doses to about 114 µM), inactives show at the top dose activity change, negative = inhibition, usual class: inhibitors; hit rate 3% among 360,000; AID 485364; further: potency means the concentration at half of the fitted maximal effect; on the % scale 0 is the no-effect control and ±100 the full control effect; nearly all actives have a fitted effect of over 60% in size
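Kinetic colorimetric format: TGR-catalysed, NADPH-driven DTNB reduction monitored via TNB absorbance. Enzyme dispensed at 20 nM; compound exposure 15 min at room temperature before reaction start.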
Pf growth 96h: P. falciparum growth inhibition at 96 hours; P. falciparum luciferase reporter growth, 96 h; Potency, µM (highest dose often 28.7 µM), for the others: at the top dose activity change, negative = inhibition, hits mostly inhibitors; hit rate 6.9% among 320,000; AID 504834; further: potency means the concentration at half of the fitted maximal effect; on the % scale 0 is the no-effect control and ±100 the full control effect
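Two parasite generations (96 h, 37 C, 5% CO2) of compound exposure in infected erythrocytes (0.05% parasitemia, 2% hematocrit). Luciferase-reporter P. falciparum; decreased luminescence indicates inhibited growth, aimed at apicoplast-acting delayed death.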
* marks the source's active call; other numbers are inactive results; i = inactive; ? = inconclusive; nt = not tested or not shown; [ ] = dose if it differs, or a comment. Unless noted, the call rests on the fitted dose curve; in most records, active means well fitted curve in the direction sought with a large enough effect; inconclusive means small, poorly fitted or top-dose-only effect, or another doubt; inactive means no such curve, though single readings can be large; an effect the other way counts as inactive or inconclusive.

SMILES | Cycloheximide cs | NS1 inh | Pf growth 48h | Shiga inhibitor | Sm TGR inh | Pf growth 96h
COCC(=O)N/N=C\c1ccccc1OC/C=C/c1ccccc1 | -1 | -30% | -2% | -7 | 0% | 232%
COc1ccc(NC(=O)N2CCN(S(C)(=O)=O)CC2)c(OC)c1 | -1 | 7% | -8% | 43 | nt | -2%
CCCCNN | nt | -3% | nt | nt | nt | nt
Cc1ccc2c(C)c(C(=O)NCCN3CCOC3=O)oc2c1C | 2 | -3% | 8% | 4 | 0% | 2%
Cc1ccc(-c2nnc(SCC(=O)N3CCN(c4ccccc4)CC3)o2)cc1 | -1 | -2% | 7% | -6 | 19% | ?
O=c1[nH]c(C2CCCN(S(=O)(=O)c3ccccc3F)C2)nc2c1nnn2Cc1ccccc1Cl (stereo not drawn) | 1 | -1% | ? | -14 | 2% | 12µM*
Cc1cc(NC(=O)CSc2ncc(CO)n2Cc2ccc(F)cc2)no1 | -3 | -1% | 2% | 2 | 7% | -7%
Cc1ccc(NC(=O)Nc2cccc(C)n2)c(C)c1 | 36 | 4% | 74% | 20 | 10% | 90%
O=C(O)CCC(=O)Nc1sc2c(c1C(=O)Nc1ccccc1)CCCCC2 | 10 | nt | 10% | 40* | -10% | 2.3µM*
CCN1C(=O)/C(=C/c2cccs2)SC1=Nc1ccc(OC)cc1 | -3 | 3% | -22% | -3 | 14% | 4.7µM*
O=C(COc1ccccc1C(=O)c1cnn(-c2ccccc2)c1)Nc1ccccc1 | 21* | -1% | 128% | 78 | 6% | -10%
COc1ccccc1C(=O)Oc1ccccc1C(=O)Nc1ccccc1 | 23* | -8% | 1% | 52* | -22% | ?
COCC1CCN(Cc2nc(Cc3ccccc3Cl)no2)CC1 | 1 | 0% | 31% | 4 | 5% | ?
Cc1nc(Nc2ccccc2Cl)sc1C(=O)Nc1ccccc1 | 19* | -27% | -12% | 22 | 1% | 15%
O=C(Nc1ccc2c(c1)OCCO2)c1c(F)c(F)c(F)c(F)c1F | 17* | -4% | 10% | 45 | 5% | -2%
CC(Sc1ncnc2ccccc12)C(=O)Nc1ccc2c(c1)OCCO2 (stereo not drawn) | 14 | -4% | 2% | -2 | -13% | 94%
Cc1ccc2nc(N(CCN(C)C)C(=O)c3ccc4c(c3)OCCO4)sc2c1 | 35* | -10% | 15% | 64 | -5% | -17%
O=C(Cn1nc(-c2ccco2)ccc1=O)Nc1cc(Cl)ccc1Cl | -2 | -15% | ? | 6 | 5.6µM* | 1%
CC(NC(=O)CSc1nnc(-c2cc3cc(Cl)ccc3o2)n1C)c1ccccc1 (stereo not drawn) | 6 | -18% | ? | 19 | 6% | 4.7µM*
Cc1ncc([N+](=O)[O-])n1Cc1ccc(Cl)cc1 | -6 | -3% | 3% | -23 | 5%[57.1 µM] | 7%
CCC(C)NC(=O)CCSc1ccc(C)cc1 (stereo not drawn) | -3 | ? | 12% | -6 | -14% | 6%
CN1C(C(=O)NC(C)(C)C)=CC(c2ccc3c(c2)OCO3)=NS1(=O)=O | nt | nt | nt | nt | 8% | nt
O=C(COC(=O)/C=C/c1ccc(Br)o1)NC1CCCCC1 | nt | nt | ? | nt | 13µM* | -28%
COc1cccc(OCC(=O)O)c1 | -5 | 13% | 71% | -12 | 5% | 24%
Cc1ccccc1-n1c(SCC(=O)c2c(N)n(C3CC3)c(=O)[nH]c2=O)nnc1N1CCOCC1 | nt | nt | ? | nt | -6% | 13µM*
SMILES | Cycloheximide cs | NS1 inh | Pf growth 48h | Shiga inhibitor | Sm TGR inh | Pf growth 96h
COC(=O)c1sccc1NC(=O)c1cccnc1 | -1 | -10% | 19% | -14 | 2% | 1%
CN(C)C(CNC(=O)c1ccc2c(c1)S(=O)(=O)c1ccccc1C2=O)c1ccco1 (stereo not drawn) | -5 | nt | -2% | -20 | -10% | ?
COCCNC(=O)C(=O)N/N=C(\C)CC(=O)Nc1cccnc1 | 13* | 2% | 26% | -2 | -27% | -85%
C=CC[N+](C)(C)c1ccc(CCC(=O)CCc2ccc([N+](C)(C)CC=C)cc2)cc1 | nt | nt | 0.15µM* | nt | 2% | 0.15µM*
OC(CNCc1ccccc1C(F)(F)F)C(F)(F)F (stereo not drawn) | 6 | 5% | 11% | -10 | 2% | 0%
N#Cc1c(N2CCNCC2)nc(-c2ccco2)c2c1CCCC2 | -1 | 4% | 6% | -9 | 7% | 32%
CN(C)CCCN(C(=O)c1ccc2c(c1)OCCO2)c1nc2ccccc2s1 | nt | nt | nt | nt | 0% | nt
C=CCn1c(NCc2ccccc2O)nc2ccccc21 | 22* | -4% | ? | nt | -7% | ?
O=C(Nc1ccc(Cl)cc1F)c1cc(S(=O)(=O)NC2CCCCCC2)ccc1F | nt | nt | nt | nt | 18% | nt
Cc1ccc(S(=O)(=O)Nn2c(O)c(C=C3N=c4ccccc4=N3)sc2=S)cc1 | -3 | 5% | ? | 5 | 13µM* | 41%
CC1(c2nnc(-c3ccc(F)cc3)o2)CC(c2cccc(Cl)c2)=NO1 (stereo not drawn) | -1 | -40% | 39% | -3 | 13% | 65%
CCOc1ccc(/C=N/N2C(C)CCCC2C)cc1 (stereo not drawn) | 37* | 9% | -10% | 50 | 6% | -6%
Cn1nccc1C(=O)OCC(=O)Nc1nc(-c2ccccc2)cs1 | 24* | -50% | 78% | 54 | -11% | 24%
CCOc1ccccc1N(CC(=O)N/N=C/c1cc(Br)ccc1OC)S(C)(=O)=O | -3 | -8% | -23% | -4 | -4% | 0%
Cc1ccc(-c2nnc(CSc3nncn3N)o2)cc1 | 19* | 3% | 34% | 35 | -3% | 40%
CCOc1ccccc1NC(=O)c1c(NCc2cccs2)sc2c1CCCCC2 | nt | nt | nt | nt | 7% | nt
Cc1nn(-c2nc3ccccc3s2)c(N)c1-c1ccccc1 | 72* | 14% | 167% | 91* | 3% | nt
Cc1nc(NC(=O)CSc2ccccc2N)sc1C | 25* | -1% | 28% | 14 | 2% | 73%
O=C(Cc1ccccc1)Nc1ccc(NC(=O)c2cccs2)cc1Cl | 8 | -2% | 8% | 40 | 0% | 6%
Cc1cc(NC(=O)CSc2nnc(N)s2)c([N+](=O)[O-])cc1C | 7 | nt | -7% | 16 | -10% | 43%
O=C(Nc1nc2c(F)cc(F)cc2s1)c1ccc([N+](=O)[O-])o1 | 26* | -10% | -18% | 50* | -15% | ?
Cc1cccc(S(=O)(=O)Nc2ccc(-c3cn4ccccc4n3)cc2)c1 | 13* | -16% | 48% | 18 | -1% | ?
